Screening results (PubChem)
Hits are enriched below; roughly 17% of the tested compounds scored in any of these assays.
TGFb inhibitor: blocks TGF-b signaling; HepG2 CAGA-GFP TGF-b/SMAD3 reporter, GFP fluorescence, 18 h; TGF-beta stimulated, 500 pg/mL final; Potency, µM (highest dose often 46.1 µM), inactives show at the top dose activity, negative = inhibition, most hits filed as inhibitors; 1.2% of 410,000 active; note: % is set by controls: 0 for no effect and ±100 for the full control effect; nearly all actives have a fitted effect of over 65% in size
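First, reporter cells (HEPG2 CAGA-GFP) rested 2 h at 37 degrees C. Next, compounds were pinned in and TGF-beta added to 500 pg/mL final. After 18 h, GFP was imaged per cell and summed per well.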
TDP1 cell noCPT: qHTS for Inhibitors of human tyrosyl-DNA phosphodiesterase 1 (TDP1): qHTS in cells in absence of CPT. AID 686978, 2013. DT40 Tdp1-/- hTDP1 cells, no CPT, ATP luminescence, 48 h. 15% of 420,000 active. Potency, µM (doses to about 46.2 µM), inactives show at the top dose activity change, negative = growth inhibition, usual class: inhibitors; note: % is set by controls: 0 for no effect and ±100 for the full control effect; nearly all actives have a fitted effect of over 55% in size
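Seeded 400 DT40-hTDP1 cells/well (vehicle DMSO, no 20 nM CPT); pinned compounds; ≥48 hr at 37 °C; CellTiter-Glo luminescence as viability measure.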
TDP1 cell CPT: growth inhibition of DT40 Tdp1-/-;hTDP1 cells with camptothecin (screen for TDP1 inhibitors); AID 686979; 12% of 420,000 active; Potency, µM (top dose mostly 46.2 µM), without a hit: top-dose activity change, negative = growth inhibition, actives largely listed as inhibitors; chicken DT40 Tdp1-/-;hTDP1 cells + 20 nM CPT, ATP luminescence, 48 h; note: % is set by controls: 0 for no effect and ±100 for the full control effect; nearly all actives have a fitted effect of over 55% in size
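Chicken DT40 Tdp1-/- cells complemented with human TDP1, 400 cells/well, exposed to compounds plus 20 nM camptothecin for at least 48 h at 37 C; viability read as ATP content by CellTiter-Glo luminescence.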
S2 tox: reduces viability in counter-screen for ATXN expression inhibitors | 0.49% of 400,000 active | Potency, µM (doses to about 56.7 µM), usual class: cytotoxic | S2 cells (HEK-293 line with an ATXN2-luciferase reporter) viability, CellTiter-Fluor protease fluorescence, 24 h; note: nearly all actives have a fitted effect of over 40% in size
ATXN2 expr inh: ATXN2 expression inhibition. HEK-293 ATXN2-luciferase reporter, luminescence, 24 h. Potency, µM (doses to about 57 µM), for the others: top-dose activity change, negative = inhibition, hits mostly inhibitors. 0.72% of 360,000 active; note: % is set by controls: 0 for no effect and ±100 for the full control effect; nearly all actives have a fitted effect of over 55% in size
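ATXN2-luciferase reporter cells (luciferase flanked by upstream and downstream ATXN2 gene portions) were treated 24 h at 37 °C with compounds at up to 57 uM. SteadyGlo luminescence gave expression; GF-AFC fluorescence gave viability.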
HepG2 tox: HepG2 cytotoxicity, counter-screen for TGF-b inhibitors. HepG2 CAGA-GFP viability, ATP luminescence, 18 h. Potency, µM (doses to about 46.1 µM), for inactives: at the highest dose activity change, negative = cytotoxicity, most hits filed as cytotoxic. 0.76% of 410,000 active
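HepG2 CAGA-GFP cells (1000/well, DMEM with 1% FBS) received compound, then TGF-beta at 500 pg/mL final, and were incubated 18 hours at 37 degrees C. Viability was read by CellTiter-Glo luminescence. Media-only wells were set as complete cell-killing and DMSO as no toxicity.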
Numbers without * were called inactive; i = inactive; ? = inconclusive; nt = not tested or not shown. Calls come from the whole dose curve; as a rule, active = well fitted curve in the direction sought with a large enough effect; inconclusive = small, poorly fitted or top-dose-only effect, or another doubt; inactive = no such curve, though single readings can be large; an effect the other way counts as inactive or inconclusive. Potency is the fitted concentration of half-maximal effect.

SMILES | TGFb inhibitor | TDP1 cell noCPT | TDP1 cell CPT | S2 tox | ATXN2 expr inh | HepG2 tox
Cc1c(C(N)=O)sc2nc(-c3ccccc3)cn12 | 0% | -7% | -3% | i | 49% | -7%
Cc1[nH]n(-c2ccc([N+](=O)[O-])cc2)c(=O)c1C=NCCN1CCN(C(=O)c2ccc(F)cc2)CC1 | 22% | 2% | -5% | i | 4% | -2%
Cc1ccc(C(=O)Nc2ncc(Cc3ccc(SC(F)F)cc3)s2)cc1 | ? | 1.3µM* | 1.2µM* | ? | -7% | 1%
CCOC(=O)c1c(NC(=O)c2cc(=O)c3c(C)cc(C)cc3o2)sc2c1CCC2 | 12% | 0% | -4% | i | 2% | 3%
COC(=O)[C@]12CCCCC=C1N(Cc1ccc(Cl)cc1Cl)C(=O)[C@H](CC(=O)N1CCC(c3ccccc3)CC1)C2 | nt | ? | ? | i | 2% | nt
Cn1cccc1C(=O)NC(=O)COC(=O)C12CC3CC(CC(O)(C3)C1)C2 | -2% | 16% | 4% | i | 41% | 5%
CCOC(=O)c1ccc(NC(=O)CCc2nc(-c3ccc(C)cc3)no2)cc1 | 5% | 21µM* | ? | i | 0% | -71%
O=C(O)[C@H]1O[C@H](Oc2cc3oc(-c4ccccc4)cc(=O)c3c(O)c2O)[C@H](O)[C@@H](O)[C@H]1O | nt | nt | nt | nt | -19% | nt
CCOC(=O)c1ccc(N2C(=O)CC(N3CCN(Cc4ccccc4)CC3)C2=O)cc1 (configuration not stated) | ? | -15% | -11% | i | -5% | 5%
CCOC(=O)C1CCCN(C(=O)Cn2ncc3c(C)n(Cc4ccc(Cl)cc4)c(C)c3c2=O)C1 (configuration not stated) | -27% | 8.2µM* | 8.2µM* | nt | nt | -1%
C[C@@H]1COc2cc(N3CCSCC3)ccc2S(=O)(=O)N1 | nt | -18% | -5% | i | 12% | nt
Cc1cc(=O)[nH]c(-n2nc(C)cc2C)n1 | -9% | 23µM* | 23µM* | i | -20% | -16%
Cc1[nH]n(-c2ccc([N+](=O)[O-])cc2)c(=O)c1C=NCCN1CCN(C(=O)c2cccc(F)c2)CC1 | 11% | 9.2µM* | 15µM* | i | 6% | 7.9µM*
CO/N=C/c1ccc(N2CCN(C(=O)c3ccc(F)cc3)CC2)c([N+](=O)[O-])c1 | -1% | 15µM* | 15µM* | i | -19% | -13%
CN(CC(=O)Nc1ccc(Cl)c(C(F)(F)F)c1)C(=O)CCN1C(=O)C2CC=CCC2C1=O (configuration not stated) | -24% | ? | 9.2µM* | i | -10% | 0%
CCCn1cc(S(=O)(=O)c2ccc(C)cc2)c(=O)c2cc(OC)ccc21 | -1% | 2% | -19% | ? | 5% | -4%
CC(C)C[C@H](NC(=O)C1CC(=O)N(c2ccc3c(c2)OCO3)C1)C(=O)NC1CCCCC1 (some centres not stated) | 2% | 14% | -2% | i | 6% | 1%
CN(C)Cc1ccccc1-c1cncnc1NCc1cccs1 | nt | -11% | 1% | nt | nt | nt
C[C@@H](NCc1cc2ccccc2[nH]1)c1cccc2ccccc12 | nt | nt | nt | nt | -16% | nt
CC(C)c1ccc(CNCCSc2nnnn2-c2ccccc2)cc1 | -50% | 26µM* | 16µM* | i | -14% | -23%
CCN(C(=O)CCCCC(=O)N(CC)c1ccccc1)c1ccccc1 | 14% | 18µM* | ? | i | 4% | -15%
CCOC(=O)c1c(NC(=O)CCl)sc(CN(C)C)c1-c1ccccc1 | ? | 9.2µM* | 4.1µM* | nt | ? | -46%
Cc1ccsc1/C=N/NC(=O)c1c[nH]c2ccccc12 | -2% | ? | ? | i | 72% | -8%
O=C(NCCO)c1ccc(-c2nnc(Nc3ccc(OC(F)(F)Cl)cc3)c3ccccc23)cc1 | 11µM* | ? | ? | i | ? | -78%
Nc1nc(Nc2ccccc2)nc(NCc2ccccc2)c1[N+](=O)[O-] | -20% | ? | ? | ? | -18% | -14%
SMILES | TGFb inhibitor | TDP1 cell noCPT | TDP1 cell CPT | S2 tox | ATXN2 expr inh | HepG2 tox
CCN(c1ccccc1)S(=O)(=O)c1c(C)nc2scc(C)n2c1=O | -1% | -18% | 3% | i | 5% | -7%
CCO[C@H]1OC(C(=O)NCc2nc3ccccc3[nH]2)=C[C@@H](C2CC2)[C@@H]1CCCO | -21% | 0.58µM* | 0.82µM* | ? | -21% | 7%
O=C(COc1ccc(Cl)cc1)Nc1ccc(C(=O)OCc2cc(=O)n3ccsc3n2)cc1 | ? | ? | 15µM* | ? | -17% | 1%
O=C(N/N=C/c1ccc(F)cc1)c1sccc1OCc1ccc(F)cc1 | -7% | 18µM* | 16µM* | ? | 9% | -28%
CCN(CC)S(=O)(=O)c1cccc(C(=O)N/N=C/c2cccc(O)c2O)c1 | ? | 4.6µM* | 3.7µM* | i | ? | -25%
CCOC(=O)C1=CCC(c2cccn2C(=O)OC(C)(C)C)N(S(=O)(=O)c2ccc(C)cc2)C1 (configuration not stated) | ? | ? | ? | i | 4% | -4%
COC(=O)c1ccc(NC(=O)c2sc3nc(-c4ccccc4)cn3c2C)cc1 | -2% | 2.6µM* | 6.5µM* | ? | -27% | 1%
COc1ccc(N=Nc2nc3cc(Br)c(Br)cc3n2C)c(OC)c1 | 36% | ? | ? | i | 25% | -1%
CSCC(=O)N1CCC(n2nccc2NC(=O)c2ccc3c(c2)OCO3)CC1 | 0% | -6% | 5% | i | nt | -6%
CNC(=O)NC(=O)C(OC(=O)Cc1cccc(C(F)(F)F)c1)c1ccccc1 (configuration not stated) | 5% | 0% | -24% | i | -2% | -5%
COc1ccc(CNC(=O)CCc2nc(-c3ccc(C)cc3)no2)c(OC)c1 | -4% | ? | ? | i | -16% | -14%
Cc1noc(C)c1COc1ccccc1C(=O)N1CCN(S(=O)(=O)c2ccccc2C(F)(F)F)CC1 | ? | ? | ? | i | -2% | -3%
CCCn1c2ccccc2c2cnn(CC(=O)NC3CCCCC3C)c(=O)c21 (configuration not stated) | 12% | 18µM* | ? | i | nt | 10%
COc1ccc(OC)c(CCNC(=O)c2cc3c(s2)-c2c(C)cccc2OC3)c1 | -20% | 7.3µM* | 12µM* | i | 3% | -23%
OCC[C@@H]1NCc2cc(CO)cc(-c3ccccc3)c21 | -9% | 18µM* | 21µM* | i | 0% | -7%
